# According to the supplement of paper PMC8728848:
# Only a selection was taken, and the strongest signals are over-represented in it overall.
# What was measured:
# Assay in all cases: glycan array binding signal (z-score within array); higher = stronger binding
# Settings in all cases: glycan notation: IUPAC condensed, linker removed
# Fuc(a1-2)Gal(b1-4)Glc = molecular target: Fuc(a1-2)Gal(b1-4)Glc
# Summary of the method: (§1)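 Glycan array binding is given as a within-array Z-score, which can be read as non-binding when negative. The arrays, 3228 of them, came from the Consortium for Functional Glycomics database and were retained only where the protein sequence was available. Z-scores were averaged across arrays of the same protein sequence at different concentrations or buffers and across linkers.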
# [1] = molecular target: Fuc(a1-2)Gal(b1-4)GlcNAc(b1-2)[Fuc(a1-2)Gal(b1-4)GlcNAc(b1-4)]Man(a1-3)[Fuc(a1-2)Gal(b1-4)GlcNAc(b1-2)Man(a1-6)]Man(b1-4)GlcNAc(b1-4)GlcNAc
# Summary of the method: as §1
# [2] = molecular target: Fuc(a1-2)Gal(b1-4)GlcNAc(b1-3)[Fuc(a1-2)Gal(b1-4)GlcNAc(b1-6)]GalNAc
# Summary of the method: as §1
# [3] = molecular target: Fuc(a1-2)[Gal(a1-3)]Gal(b1-4)[Fuc(a1-3)]Glc
# Summary of the method: as §1
# [4] = molecular target: Fuc(a1-2)[Gal(a1-3)]Gal(b1-4)[Fuc(a1-3)]GlcNAc(b1-3)GalNAc
# Summary of the method: as §1
# [5] = molecular target: Fuc(a1-2)[Gal(a1-4)]Gal(b1-4)GlcNAc
# Summary of the method: as §1
# [6] = molecular target: Fuc(a1-2)[GalNAc(a1-3)]Gal
# Summary of the method: as §1
# [7] = molecular target: Fuc(a1-2)[GalNAc(a1-3)]Gal(b1-3)GlcNAc(b1-3)GalNAc
# Summary of the method: as §1
# [8] = molecular target: Fuc(a1-2)[GalNAc(a1-3)]Gal(b1-4)GlcNAc
# Summary of the method: as §1
# [9] = molecular target: Fuc(a1-2)[GalNAc(a1-3)]Gal(b1-4)GlcNAc(b1-3)Gal(b1-4)GlcNAc(b1-3)Gal(b1-4)GlcNAc
# Summary of the method: as §1
# [10] = molecular target: Fuc(a1-2)[GalNAc(a1-3)]Gal(b1-4)GlcNAc(b1-3)GalNAc
# Summary of the method: as §1
# [11] = molecular target: Fuc(a1-2)[GalNAc(a1-3)]Gal(b1-4)[Fuc(a1-3)]GlcNAc
# Summary of the method: as §1
# Fuc(a1-3)GlcNAc = molecular target: Fuc(a1-3)GlcNAc
# Summary of the method: as §1
# [12] = molecular target: Fuc(a1-3)[Gal(b1-4)]GlcNAc(b1-6)GalNAc
# Summary of the method: as §1
# [13] = molecular target: Fuc(a1-3)[Gal3S(b1-4)]GlcNAc
# Summary of the method: as §1
# [14] = molecular target: Gal(a1-4)Gal(b1-4)GlcNAc(b1-3)Gal(b1-4)Glc
# Summary of the method: as §1
# [15] = molecular target: Gal(b1-3)GlcNAc(b1-3)GalNAc
# Summary of the method: as §1
# [16] = molecular target: Gal(b1-3)GlcNAc(b1-6)Gal(b1-4)GlcNAc
# Summary of the method: as §1
# [17] = molecular target: Gal(b1-3)[Fuc(a1-4)]GlcNAc(b1-3)Gal(b1-4)GlcNAc
# Summary of the method: as §1
# [18] = molecular target: Gal(b1-3)[Neu5Ac(a2-6)]GalNAc
# Summary of the method: as §1
# [19] = molecular target: Gal(b1-4)GlcNAc(b1-3)Gal(b1-3)GalNAc
# Summary of the method: as §1
# [20] = molecular target: Gal(b1-4)GlcNAc(b1-3)Gal(b1-4)GlcNAc(b1-2)Man(a1-3)[Gal(b1-4)GlcNAc(b1-3)Gal(b1-4)GlcNAc(b1-2)Man(a1-6)]Man(b1-4)GlcNAc(b1-4)[Fuc(a1-6)]GlcNAc
# Summary of the method: as §1
# [21] = molecular target: Gal(b1-4)GlcNAc(b1-3)Gal(b1-4)GlcNAc(b1-2)[Gal(b1-4)GlcNAc(b1-3)Gal(b1-4)GlcNAc(b1-6)]Man(a1-6)[Gal(b1-4)GlcNAc(b1-3)Gal(b1-4)GlcNAc(b1-2)Man(a1-3)]Man(b1-4)GlcNAc(b1-4)GlcNAc
# Summary of the method: as §1
# [22] = molecular target: Gal(b1-4)GlcNAc(b1-3)Gal(b1-4)GlcNAc(b1-3)Gal(b1-4)GlcNAc(b1-3)Gal(b1-4)GlcNAc(b1-2)Man(a1-3)[Gal(b1-4)GlcNAc(b1-3)Gal(b1-4)GlcNAc(b1-3)Gal(b1-4)GlcNAc(b1-3)Gal(b1-4)GlcNAc(b1-2)Man(a1-6)]Man(b1-4)GlcNAc(b1-4)[Fuc(a1-6)]GlcNAc
# Summary of the method: as §1
# [23] = molecular target: Gal(b1-4)GlcNAc(b1-3)Gal(b1-4)GlcNAc(b1-3)Gal(b1-4)GlcNAc(b1-3)Gal(b1-4)GlcNAc(b1-3)Gal(b1-4)GlcNAc(b1-2)Man(a1-3)[Gal(b1-4)GlcNAc(b1-3)Gal(b1-4)GlcNAc(b1-3)Gal(b1-4)GlcNAc(b1-3)Gal(b1-4)GlcNAc(b1-3)Gal(b1-4)GlcNAc(b1-2)Man(a1-6)]Man(b1-4)GlcNAc(b1-4)[Fuc(a1-6)]GlcNAc
# Summary of the method: as §1
# [24] = molecular target: Gal(b1-4)GlcNAc(b1-6)[Gal(b1-3)]GalNAc
# Summary of the method: as §1
# Gal3S(b1-3)GlcNAc = molecular target: Gal3S(b1-3)GlcNAc
# Summary of the method: as §1
# [25] = molecular target: Gal3S(b1-4)[Fuc(a1-3)]Glc6S
# Summary of the method: as §1
# Gal3S6S(b1-4)GlcNAc = molecular target: Gal3S6S(b1-4)GlcNAc
# Summary of the method: as §1
# [26] = molecular target: GlcNAc(b1-3)Gal(b1-4)GlcNAc(b1-3)Gal(b1-4)GlcNAc(b1-3)Gal(b1-4)GlcNAc(b1-3)Gal(b1-4)GlcNAc(b1-2)Man(a1-3)[GlcNAc(b1-3)Gal(b1-4)GlcNAc(b1-3)Gal(b1-4)GlcNAc(b1-3)Gal(b1-4)GlcNAc(b1-3)Gal(b1-4)GlcNAc(b1-2)Man(a1-6)]Man(b1-4)GlcNAc(b1-4)[Fuc(a1-6)]GlcNAc
# Summary of the method: as §1
# [27] = molecular target: GlcNAc(b1-3)Gal(b1-4)GlcNAc(b1-6)[Gal(b1-3)]GalNAc
# Summary of the method: as §1
# [28] = molecular target: GlcNAc(b1-3)[GlcNAc(b1-6)]GalNAc
# Summary of the method: as §1
# Kdn(a2-6)Gal(b1-4)GlcNAc = molecular target: Kdn(a2-6)Gal(b1-4)GlcNAc
# Summary of the method: as §1
# [29] = molecular target: Man(a1-2)Man(a1-3)[Man(a1-2)Man(a1-6)]Man
# Summary of the method: as §1
# [30] = molecular target: Man(a1-2)Man(a1-6)[Man(a1-3)]Man(a1-6)[Man(a1-2)Man(a1-2)Man(a1-3)]Man
# Summary of the method: as §1
# [31] = molecular target: Neu5Ac(a2-3)Gal(b1-3)GlcNAc(b1-3)Gal(b1-3)GlcNAc
# Summary of the method: as §1
# [32] = molecular target: Neu5Ac(a2-3)Gal(b1-3)GlcNAc(b1-3)GalNAc
# Summary of the method: as §1
# [33] = molecular target: Neu5Ac(a2-3)Gal(b1-3)GlcNAc(b1-4)Gal(b1-4)Glc
# Summary of the method: as §1
# [34] = molecular target: Neu5Ac(a2-3)Gal(b1-4)GlcNAc(b1-3)Gal(b1-4)GlcNAc
# Summary of the method: as §1
# [35] = molecular target: Neu5Ac(a2-3)Gal(b1-4)GlcNAc(b1-3)Gal(b1-4)GlcNAc(b1-3)Gal(b1-4)GlcNAc(b1-2)Man(a1-3)[Neu5Ac(a2-3)Gal(b1-4)GlcNAc(b1-3)Gal(b1-4)GlcNAc(b1-3)Gal(b1-4)GlcNAc(b1-2)Man(a1-6)]GalNAc
# Summary of the method: as §1
# [36] = molecular target: Neu5Ac(a2-3)Gal(b1-4)[Fuc(a1-3)]GlcNAc(b1-3)GalNAc
# Summary of the method: as §1
# [37] = molecular target: Neu5Ac(a2-6)Gal(b1-4)GlcNAc(b1-2)Man(a1-3)Man(b1-4)GlcNAc(b1-4)GlcNAc
# Summary of the method: as §1
# [38] = molecular target: Neu5Ac(a2-6)Gal(b1-4)GlcNAc(b1-2)[Neu5Ac(a2-6)Gal(b1-4)GlcNAc(b1-6)]Man(a1-6)[Neu5Ac(a2-6)Gal(b1-4)GlcNAc(b1-2)Man(a1-3)][GlcNAc(b1-4)]Man(b1-4)GlcNAc(b1-4)GlcNAc
# Summary of the method: as §1
# Neu5Ac(a2-6)GalNAc = molecular target: Neu5Ac(a2-6)GalNAc
# Summary of the method: as §1
# [39] = molecular target: Neu5Ac(a2-8)Neu5Ac(a2-3)Gal(b1-4)Glc
# Summary of the method: as §1
# [40] = molecular target: Neu5Ac(a2-8)Neu5Ac(a2-3)Gal(b1-4)GlcNAc
# Summary of the method: as §1
# [41] = molecular target: Neu5Ac(a2-8)Neu5Ac(a2-8)Neu5Ac(a2-3)[Gal(b1-3)GalNAc(b1-4)]Gal(b1-4)Glc
# Summary of the method: as §1
# [42] = molecular target: Neu5Ac9Ac(a2-6)Gal(b1-4)GlcNAc
# Summary of the method: as §1
# [43] = molecular target: Neu5Gc(a2-8)Neu5Ac(a2-3)Gal(b1-4)GlcNAc
# Summary of the method: as §1
binder,measurement,setting,value
"CD4 (Rattus norvegicus), P05540 (protein) MCRGFSFRHLLPLLLLQLSKLLVVTQGSTSITAYKSEGESAEFSFPLNLGEESLQGELRWKAEKAPSSQSWITFSLKNQKVSVQKSTSNPKFQLSETLPLTLQIPQVSLQFAGSGNLTLTLDRGILYQEVNLVVMKVTQPDSNTLTCEVMGPTSPKMRLILKQENQEARVSRQEKVIQVQAPEAGVWQCLLSEGEEVKMDSKIQVLSKGLNSGGGSGGGTGGGDLAPQMLRELQETNAALQDVRELLRQQVKEITFLKNTVMECDACGLDRNLPPLAPLGPHPETLVKVKDAEDQLGARVGYIELDLNSGKILESFRPEERFPMMSTFKVLLCGAVLSRIDAGQEQLGRRIHYSQNDLVEYSPVTEKHLTDGMTVRELCSAAITMSDNTAANLLLTTIGGPKELTAFLHNMGDHVTRLDRWEPELNEAIPNDERDTTMPVAMATTLRKLLTGELLTLASRQQLIDWMEADKVAGPLLRSALPAGWFIADKSGAGERGSRGIIAALGPDGKPSRIVVIYTTGSQATMDERNRQIAEIGASLIKHW",glycan array binding signal (z-score),Fuc(a1-2)Gal(b1-4)Glc,1.27
same,glycan array binding signal (z-score),[1],1.76
same,glycan array binding signal (z-score),[2],-0.242
same,glycan array binding signal (z-score),[3],0.448
same,glycan array binding signal (z-score),[4],-0.228
same,glycan array binding signal (z-score),[5],1.9
same,glycan array binding signal (z-score),[6],-0.738
same,glycan array binding signal (z-score),[7],2.41
same,glycan array binding signal (z-score),[8],-0.98
same,glycan array binding signal (z-score),[9],3.72
same,glycan array binding signal (z-score),[10],-0.665
same,glycan array binding signal (z-score),[11],2.67
same,glycan array binding signal (z-score),Fuc(a1-3)GlcNAc,-1.59
same,glycan array binding signal (z-score),[12],0.46
same,glycan array binding signal (z-score),[13],-0.413
same,glycan array binding signal (z-score),[14],3.31
same,glycan array binding signal (z-score),[15],0.109
same,glycan array binding signal (z-score),[16],-1.04
same,glycan array binding signal (z-score),[17],-0.072
same,glycan array binding signal (z-score),[18],-1.09
same,glycan array binding signal (z-score),[19],3.12
same,glycan array binding signal (z-score),[20],2.88
same,glycan array binding signal (z-score),[21],2.6
same,glycan array binding signal (z-score),[22],2.6
same,glycan array binding signal (z-score),[23],2.8
same,glycan array binding signal (z-score),[24],-1.17
same,glycan array binding signal (z-score),Gal3S(b1-3)GlcNAc,-0.868
same,glycan array binding signal (z-score),[25],3.99
same,glycan array binding signal (z-score),Gal3S6S(b1-4)GlcNAc,-0.623
same,glycan array binding signal (z-score),[26],-0.266
same,glycan array binding signal (z-score),[27],-0.267
same,glycan array binding signal (z-score),[28],-0.65
same,glycan array binding signal (z-score),Kdn(a2-6)Gal(b1-4)GlcNAc,-1.16
same,glycan array binding signal (z-score),[29],-0.568
same,glycan array binding signal (z-score),[30],1.05
same,glycan array binding signal (z-score),[31],0.207
same,glycan array binding signal (z-score),[32],-0.719
same,glycan array binding signal (z-score),[33],-1.28
same,glycan array binding signal (z-score),[34],-1.14
same,glycan array binding signal (z-score),[35],3.17
same,glycan array binding signal (z-score),[36],2.77
same,glycan array binding signal (z-score),[37],0.03
same,glycan array binding signal (z-score),[38],-1.55
same,glycan array binding signal (z-score),Neu5Ac(a2-6)GalNAc,-0.467
same,glycan array binding signal (z-score),[39],-0.183
same,glycan array binding signal (z-score),[40],0.265
same,glycan array binding signal (z-score),[41],0.105
same,glycan array binding signal (z-score),[42],0.028
same,glycan array binding signal (z-score),[43],-0.129
